# A selection: hits, their analogues and other compounds. The true share with any hit is near 3.5%.
# mHTT CaM bind: mutant huntingtin-calmodulin interaction inhibitors – biochemical, AlphaScreen, primary screen | inhibition, % at 15 µM | AID 1671202, 2021 | P42858 | 190,000 compounds, 3.6% hits | AlphaScreen His-mHTT/GST-CaM binding, luminescence;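 further: 0% = both proteins with DMSO and 100% = one protein alone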
# Pf apPOL block: Pf-apPOL inhibitors, biochemical, fluorescence; Plasmodium falciparum apicoplast DNA polymerase (apPOL); inhibition, % at 10 µM; 210,000 compounds, 0.25% hits; Recombinant Pf-apPOL, molecular beacon fluorescence, 1.5 h
# Starred values were filed as active, the others as inactive; i = inactive; . = not tested or not shown. No stated cut-off is given here; in the data, active means inhibition above about 50%; inactive means the rest.
SMILES,mHTT CaM bind,Pf apPOL block
O=C(Nc1ccc(-c2nc3ccccc3s2)c(O)c1)c1ccccc1,-13,97*
Cn1ccnc1C(O)c1cc(C(C)(C)C)c(O)c(C(C)(C)C)c1 (stereo not drawn),18,-7
CCC1CN(C(=O)NCc2ccc(F)cc2)c2ccccc2O1 (stereo not drawn),-18,-2
O=C(Cc1csc(NC(=O)c2ncccn2)n1)NCc1ccccc1Cl,98*,-18
CCCCC1CCC(C(=O)Nc2c3c(nn2C(C)(C)C)CSC3)CC1 (stereo not drawn),-1,-5
Cc1ccc(-c2csc3ncn(Cc4c(F)cccc4F)c(=O)c23)cc1,-2,3
Cc1ccc(C(C(=O)Nc2ccc(C(C)C)cc2)N(Cc2ccco2)C(=O)c2cnccn2)cc1 (stereo not drawn),69*,-9
N#C/C(=C\c1cc(Cl)ccc1O)c1nc2ccccc2[nH]1,8,4
COc1ccc(-n2nc3c(c2NC(=O)CCC2CCCC2)CS(=O)(=O)C3)cc1,7,-3
CCOc1ccc(C(=O)c2sc3nc(N)c(C#N)c(CC)c3c2N)cc1,1,0
O=C(CSc1nc(=O)[nH]c2c1CCC2)c1ccc(Cl)cc1,36,76*
Cc1ccc(C(=O)N2CC3CC2CC3NS(=O)(=O)c2ccccc2)s1 (stereo not drawn),3,-2
Cc1c(F)cccc1NC(=O)C1CN(S(C)(=O)=O)CC12CCCCC2 (stereo not drawn),5,6
Cc1ccc2ccc(C(Nc3ccccn3)c3ccsc3)c(O)c2n1 (stereo not drawn),76*,-4
O=C1CC(c2ccccc2Cl)CC2=C1C(c1coc3ccccc3c1=O)Nc1ccccc1N2 (stereo not drawn),26,10
O=C(c1ccoc1)N1CCC(n2c(-c3ccco3)nc3cccnc32)C1 (stereo not drawn),3,-4
COc1ccc(C=C2Oc3c(ccc(O)c3CN3CCCCC3)C2=O)c(OC)c1OC,17,-15
COc1ccc(N2CCN(/C(=N/O)c3nonc3N)CC2)c([N+](=O)[O-])c1,i,-3
CCCc1nn(-c2ccc(Cl)c(Cl)c2)c(CC)c1C(=O)N1CCOCC1,67*,-5
CCn1cc2c3c(cccc31)CN(C(=O)c1ccccc1F)CC2,56*,-3
Cc1cc2ncn(C(=O)c3ccc(Cl)cc3[N+](=O)[O-])c2cc1C,5,2
CCOc1ccccc1CNC(=O)CN1C(=O)C2CCCN2C(=O)c2cc(F)ccc21 (stereo not drawn),12,-8
CCC(=O)NC(c1cccs1)c1cc([N+](=O)[O-])c2cccnc2c1O (stereo not drawn),100*,-5
COc1ccc(NCc2ccc(OC)c(OC)c2)cc1,11,10
N#C/C(=C\c1ccc2c(c1)OCO2)c1[nH]nc(N)c1C#N,20,-3
SMILES,mHTT CaM bind,Pf apPOL block
CCN(c1ccccc1)S(=O)(=O)c1ccc(F)c(C(=O)Nc2cc(OC)ccc2OC)c1,3,37
O=C1NC(=Nc2ccc(F)cc2)S/C1=C/c1ccccc1Cl,3,-6
CCOc1ccc(-c2c(C#N)c(N)nc(SCC(=O)c3ccc(C)cc3)c2C#N)cc1,-5,6
CN(C)CCNC(=O)C1CCN(c2nc3ccc(-c4ccncc4)nc3s2)CC1,-2,-6
Cc1cc(OCC(=O)Nc2ccc(C)c(C)c2)nc(N2CCCC(C)C2)n1 (stereo not drawn),-5,-2
CC=CCn1c(C(=O)NCc2cccnc2)cc2sccc21,33,4
COc1ccccc1-n1nc(C(=O)N2CCOCC2)c2ccccc2c1=O,-10,5
CC(C)N1C(=O)C(C)N(C(=O)NCc2ccc(N(C)C)cc2)c2cccnc21 (stereo not drawn),36,6
C=CCNC(=O)c1nc(N2CCCCC2)c2c(C)c(C)n(-c3ccccc3)c2n1,89*,-5
O=C(Nc1cccc(Cl)c1)Nc1ccccc1Cl,-20,-7
CC(C)=CCc1c(O)cc(O)c2c1OC(c1ccccc1)CC2=O (stereo not drawn),51*,-2
O=C(Nc1ccccc1C(F)(F)F)N1CCC2(CC1)Nc1ccccc1-n1cccc12,36,0
Cc1ccnc(NC(=O)C2CCCN(c3cc(-n4cccn4)ncn3)C2)c1 (stereo not drawn),49,-2
Cc1cccc(/C=C/c2ccc3cccc(O)c3n2)c1O,38,-3
COc1ccc(/C=C2/SC(N3CCCC3)=NC2=O)cc1O,1,-11
COc1cc(OC)cc(C(=O)N2CCc3cn(C)c4cccc(c34)C2)c1,55*,-1
CCN1CCN(C(=O)c2c(C)sc3ccn(C)c(=O)c23)CC1,5,-2
COc1ccc(C(=O)Oc2cc(C)[nH]c(=O)c2[N+](=O)[O-])cc1,97*,2
Cc1ccc(-c2cc(-c3ccccc3Cl)[nH]n2)c(O)c1,65*,-3
COc1ccc(NS(=O)(=O)c2ccc3[nH]c4c(c3c2)CCCC4)cc1,80*,-5
Cc1nc(-c2ccncc2)nc2c1CCC(=O)N2Cc1ccncc1,6,14

# Screening results (PubChem)
